These results are taken from the supplement of paper PMC12350171.

The subject of this assay is Haemophilus parainfluenzae. The assay can be described thus: growth AUC normalised to DMSO control (fraction of control); higher = less growth inhibition, active = hit call of the paper. Conditions: 20 µM. The gist of the method: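 Three biological replicates were carried out, with OD578 read hourly for 24 h. Before inoculation at a starting OD578 of 0.01, pathogens were passaged anaerobically twice; plates were pre-reduced mGAM containing 20 μM compound and 1% DMSO, sealed with breathable membranes, and the Haemophilus parainfluenzae medium carried added hemin and NAD. Area under each growth curve was calculated by the trapezoidal rule up to the exponential-to-stationary transition and normalised to DMSO controls on the same plate.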

Counter-ions that a name gives are not always drawn. Values without a mark were called inactive.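 How the source made its calls: active = AUC significantly below DMSO controls by Student t-fit with adjusted P under 0.01; inactive = not significantly reduced.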

In the case of `Cc1onc(-c2ccccc2)c1C(=O)N[C@@H]1C(=O)N2[C@@H]1SC(C)(C)[C@@H]2C(=O)O` [Oxacillin sodium], the “growth AUC normalised to DMSO control” value was 0.928.

On to `NCCCC(O)(P(=O)(O)O)P(=O)(O)O` [Alendronate sodium], for which the “growth AUC normalised to DMSO control” value is 1.05.

On to `CC(=O)NS(=O)(=O)c1ccc(N)cc1` [Sulfacetamide sodic hydrate], for which the “growth AUC normalised to DMSO control” value is 1.03.

Take `CC(=O)Oc1ccc(C(c2ccc(OC(C)=O)cc2)c2ccccn2)cc1` [Bisacodyl]: the “growth AUC normalised to DMSO control” value is 1.03.

With `CC(CN1c2ccccc2Sc2ccccc21)N(C)C` (stereo not given) [Promethazine hydrochloride], the “growth AUC normalised to DMSO control” value is 0.954.

In the case of `Clc1ccccc1C(c1ccccc1)(c1ccccc1)n1ccnc1` [Clotrimazole], the “growth AUC normalised to DMSO control” value was 0.968.

For `COc1c(N2C[C@@H]3CCCN[C@@H]3C2)c(F)cc2c(=O)c(C(=O)O)cn(C3CC3)c12` [Moxifloxacin], the “growth AUC normalised to DMSO control” value is 0.0254 (active).

For the compound `CCC(=O)O[C@]1(C(=O)SCF)[C@H](C)C[C@H]2[C@@H]3C[C@H](F)C4=CC(=O)C=C[C@]4(C)[C@@]3(F)[C@@H](O)C[C@@]21C` [Fluticasone propionate], the “growth AUC normalised to DMSO control” value was 0.997.

In the case of `Cc1c(Cl)cccc1Nc1ccccc1C(=O)O` [Tolfenamic acid], the “growth AUC normalised to DMSO control” value was 0.852 (active).

`NNc1nncc2ccccc12` [Hydralazine hydrochloride]: the “growth AUC normalised to DMSO control” value was 1.03.

With `CC(CCc1ccccc1)NCC(O)c1ccc(O)c(C(N)=O)c1` (stereo not given) [Labetalol hydrochloride], the “growth AUC normalised to DMSO control” value was 0.954.

On to `Cc1cc(C(C)(C)C)c(O)c(C)c1CC1=NCCN1` [Oxymetazoline hydrochloride], for which the “growth AUC normalised to DMSO control” value is 0.991.

For the compound `c1ccc2c(c1)CCCC2C1=NCCN1` (stereo not given) [Tetrahydrozoline hydrochloride], the “growth AUC normalised to DMSO control” value was 0.986.

Consider `C[C@H]1O[C@H](O[C@H]2[C@H](O)[C@@H](O)[C@@H](O[C@@H]([C@H](O)[C@@H](O)C=O)[C@H](O)CO)O[C@@H]2CO)[C@H](O)[C@@H](O)[C@@H]1N[C@H]1C=C(CO)[C@@H](O)[C@H](O)[C@H]1O` [Acarbose], for which the “growth AUC normalised to DMSO control” value is 1.02.

As to `CCCCOC(=O)c1ccc(N)cc1` [Butamben], the “growth AUC normalised to DMSO control” value was 1.

In the case of `CCCCNC(=O)NS(=O)(=O)c1ccc(C)cc1` [Tolbutamide], the “growth AUC normalised to DMSO control” value was 0.99.

Take `O=C1c2c(O)cccc2Cc2cccc(O)c21` [Anthralin]: the “growth AUC normalised to DMSO control” value was 1.39.

As for `O=C(O)CCCC[C@@H]1SC[C@@H]2NC(=O)N[C@@H]21` [Biotin], the “growth AUC normalised to DMSO control” value was 1.01.

On to `CCn1cc(C(=O)O)c(=O)c2cc(F)c(N3CCNC(C)C3)c(F)c21` (stereo not given) [Lomefloxacin hydrochloride], for which the “growth AUC normalised to DMSO control” value is 0.04 (active).

Consider `O=C1OCCN1/N=C/c1ccc([N+](=O)[O-])o1` [Furazolidone], for which the “growth AUC normalised to DMSO control” value was 0.361 (active).

As to `CC(C)OC(=O)C(C)(C)Oc1ccc(C(=O)c2ccc(Cl)cc2)cc1` [Fenofibrate], the “growth AUC normalised to DMSO control” value was 0.961.

With `C#C[C@]1(O)CC[C@H]2[C@@H]3[C@H](C)CC4=C(CCC(=O)C4)[C@H]3CC[C@@]21C` [Tibolone], the “growth AUC normalised to DMSO control” value was 0.966.

Consider `O=C(NCCN1CCOCC1)c1ccc(Cl)cc1` [Moclobemide], for which the “growth AUC normalised to DMSO control” value was 0.971.

For `O=C(O)CCNC(=O)c1ccc(/N=N/c2ccc(O)c(C(=O)O)c2)cc1` [Balsalazide disodium salt], the “growth AUC normalised to DMSO control” value was 1.07.

Regarding `NS(=O)(=O)c1cc2c(cc1C(F)(F)F)NC(Cc1ccccc1)NS2(=O)=O` (stereo not given) [Bendroflumethiazide], the “growth AUC normalised to DMSO control” value was 1.02.

For `CCCCC(O)c1ccccc1` (stereo not given) [Fenipentol], the “growth AUC normalised to DMSO control” value is 0.989.

For the compound `CC[C@H](C)C(=O)O[C@H]1C[C@H](O)C=C2C=C[C@H](C)[C@H](CC[C@@H](O)C[C@@H](O)CC(=O)O)[C@H]21` [Pravastatin], the “growth AUC normalised to DMSO control” value was 1.09.

On to `CCCCN(CCCC)CCC(O)c1cc2c(Cl)cc(Cl)cc2c2cc(C(F)(F)F)ccc12` (stereo not given) [Halofantrine hydrochloride], for which the “growth AUC normalised to DMSO control” value is 1.06.

As to `C[C@]12CCC(=O)C=C1CC[C@@H]1[C@@H]2[C@@H](O)C[C@@]2(C)[C@H]1CC[C@]2(O)C(=O)CO` [Hydrocortisone], the “growth AUC normalised to DMSO control” value is 0.936.

Regarding `CCN1CCCC1CNC(=O)c1cc(S(N)(=O)=O)ccc1OC` (stereo not given) [Sulpiride], the “growth AUC normalised to DMSO control” value was 1.02.

As to `CCC(C)(CN(C)C)OC(=O)c1ccccc1` (stereo not given) [Amyleine hydrochloride], the “growth AUC normalised to DMSO control” value is 1.01.

`COc1ccc(C(Cl)=C(c2ccc(OC)cc2)c2ccc(OC)cc2)cc1` [Chlorotrianisene]: the “growth AUC normalised to DMSO control” value was 0.951.

On to `CNCC(O)c1ccc(OC(=O)C(C)(C)C)c(OC(=O)C(C)(C)C)c1` (stereo not given) [Dipivefrin hydrochloride], for which the “growth AUC normalised to DMSO control” value is 0.986.

Take `CCN(CCO)CCCC(C)Nc1ccnc2cc(Cl)ccc12` (stereo not given) [Hydroxychloroquine sulfate]: the “growth AUC normalised to DMSO control” value is 1.

In the case of `CC(NCCC(c1ccccc1)c1ccccc1)c1ccccc1` (stereo not given) [Fendiline hydrochloride], the “growth AUC normalised to DMSO control” value was 0.986.

As for `CC(=O)Oc1ccccc1C(=O)O` [Acetylsalicylic acid], the “growth AUC normalised to DMSO control” value was 1.08.

`CN1CCN(C(c2ccccc2)c2ccccc2)CC1` [Cyclizine hydrochloride]: the “growth AUC normalised to DMSO control” value is 0.995.

Regarding `N[C@@H](Cc1ccc(O)c(O)c1)C(=O)O` [Levodopa], the “growth AUC normalised to DMSO control” value is 1.02.

For `CN1CCC(=C2c3ccccc3Sc3ccccc32)CC1` [Pimethixene maleate], the “growth AUC normalised to DMSO control” value is 0.908.

On to `CN[C@@H]1[C@H](O[C@H]2[C@H](O[C@H]3[C@H](O)[C@@H](O)[C@H](N=C(N)N)[C@@H](O)[C@@H]3N=C(N)N)O[C@@H](C)[C@]2(O)C=O)O[C@@H](CO)[C@H](O)[C@H]1O` [Streptomycin sulfate], for which the “growth AUC normalised to DMSO control” value was 0.633 (active).

In the case of `CN/C(=N\CCSCc1nc[nH]c1C)NC#N` [Cimetidine], the “growth AUC normalised to DMSO control” value was 0.993.

For `CC[C@H](C)[C@H](N)C1=N[C@H](C(=O)N[C@@H](CC(C)C)C(=O)N[C@H](CCC(=O)O)C(=O)N[C@H](C(=O)N[C@H]2CCCCNC(=O)[C@H](CC(N)=O)NC(=O)[C@@H](CC(=O)O)NC(=O)[C@H](Cc3cnc[nH]3)NC(=O)[C@@H](Cc3ccccc3)NC(=O)[C@H]([C@@H](C)CC)NC(=O)[C@@H](CCCN)NC2=O)[C@@H](C)CC)CS1` [Bacitracin], the “growth AUC normalised to DMSO control” value is 0.999.

`CCN1CCC[C@H]1CNC(=O)c1c(OC)ccc(Br)c1OC` [Remoxipride hydrochloride]: the “growth AUC normalised to DMSO control” value is 1.04.

Turning to `Nc1nc(N)nc(-c2cc(Cl)ccc2Cl)n1` [Irsogladine maleate], the “growth AUC normalised to DMSO control” value was 1.01.

In the case of `CN1CCC[C@@H]1CCO[C@](C)(c1ccccc1)c1ccc(Cl)cc1` [Clemastine fumarate], the “growth AUC normalised to DMSO control” value was 0.973.

Consider `Cc1cc(/C=C/c2ccc3cc(N(C)C)ccc3[n+]2C)c(C)n1-c1ccccc1` [Pyrvinium pamoate], for which the “growth AUC normalised to DMSO control” value is 1.06.

As to `OCCN1CCN(CCCN2c3ccccc3Sc3ccc(Cl)cc32)CC1` [Perphenazine], the “growth AUC normalised to DMSO control” value was 0.924.

In the case of `O=C(O)c1cc(/N=N/c2ccc(S(=O)(=O)Nc3ccccn3)cc2)ccc1O` [Sulfasalazine], the “growth AUC normalised to DMSO control” value is 1.04.

With `CCCc1nn(C)c2c(=O)[nH]c(-c3cc(S(=O)(=O)N4CCN(C)CC4)ccc3OCC)nc12` [Sildenafil], the “growth AUC normalised to DMSO control” value was 1.1.

Turning to `NS(=O)(=O)c1cc2c(cc1Cl)NC(C(Cl)Cl)NS2(=O)=O` (stereo not given) [Trichlormethiazide], the “growth AUC normalised to DMSO control” value is 1.01.

Turning to `CN1CCN(CCCN2c3ccccc3Sc3ccc(Cl)cc32)CC1` [Prochlorperazine dimaleate], the “growth AUC normalised to DMSO control” value is 0.913.

For the compound `Clc1ccc(C(Cn2ccnc2)OCc2csc3c(Cl)cccc23)c(Cl)c1` (stereo not given) [Sertaconazole nitrate], the “growth AUC normalised to DMSO control” value is 1.07.

As to `O=C(O)c1ccccc1Nc1cccc(C(F)(F)F)c1` [Flufenamic acid], the “growth AUC normalised to DMSO control” value was 0.932.

As to `Cc1nc2n(c(=O)c1CCN1CCC(c3noc4cc(F)ccc34)CC1)CCCC2` [Risperidone], the “growth AUC normalised to DMSO control” value was 1.

Regarding `CO[C@@]1(NC(=O)C2SC(=C(C(N)=O)C(=O)O)S2)C(=O)N2C(C(=O)O)=C(CSc3nnnn3C)CS[C@@H]21` (stereo not given in full) [Cefotetan], the “growth AUC normalised to DMSO control” value was 0.0395 (active).

`Clc1ccc(CO/N=C(\Cn2ccnc2)c2ccc(Cl)cc2Cl)c(Cl)c1` [Oxiconazole nitrate]: the “growth AUC normalised to DMSO control” value is 1.01.

Take `COc1ccccc1O` [Guaiacol]: the “growth AUC normalised to DMSO control” value was 0.998.

Regarding `CC(=O)[C@@]1(O)CC[C@H]2[C@@H]3C[C@H](C)C4=CC(=O)C=C[C@]4(C)[C@@]3(F)[C@@H](O)C[C@@]21C` [Fluorometholone], the “growth AUC normalised to DMSO control” value was 1.

Turning to `NS(=O)(=O)c1cc(C(=O)O)cc(N2CCCC2)c1Oc1ccccc1` [Piretanide], the “growth AUC normalised to DMSO control” value is 1.06.

For the compound `CC(=O)OCC(=O)[C@@]1(OC(C)=O)[C@@H](C)C[C@H]2[C@@H]3C[C@H](F)C4=CC(=O)C=C[C@]4(C)[C@@]3(F)[C@@H](O)C[C@@]21C` [Diflorasone Diacetate], the “growth AUC normalised to DMSO control” value is 0.953.

With `CC(C(=O)O)c1ccc2c(c1)Cc1cccnc1O2` (stereo not given) [Pranoprofen], the “growth AUC normalised to DMSO control” value was 0.985.

`C=C1c2cccc(O)c2C(O)=C2C(=O)[C@]3(O)C(O)=C(C(N)=O)C(=O)[C@@H](N(C)C)[C@@H]3[C@@H](O)[C@H]12` [Methacycline hydrochloride]: the “growth AUC normalised to DMSO control” value is 0.0347 (active).

As to `CCOC(=O)C1=C(C)NC(C)=C(C(=O)OCC)C1c1ccccc1/C=C/C(=O)OC(C)(C)C` [Lacidipine], the “growth AUC normalised to DMSO control” value is 1.01.

As to `CC(C)(C)NCC(O)COc1cccc2c1CC(O)C(O)C2` (stereo not given) [Nadolol], the “growth AUC normalised to DMSO control” value is 1.

Regarding `O=C(O)CCc1nc(-c2ccccc2)c(-c2ccccc2)o1` [Oxaprozin], the “growth AUC normalised to DMSO control” value is 1.08.
